Experimental findings from PubChem BioAssay (NCATS) are described below.

SMILES strings stand for the structures. Records with an inconclusive call do not appear. Calls of active or inactive are those of the source. Unless noted, calls come from the whole dose curve; as a rule, active = well fitted curve in the direction sought with a large enough effect; inconclusive = small, poorly fitted or top-dose-only effect, or another doubt; inactive = no such curve, though single readings can be large; an effect the other way counts as inactive or inconclusive.

The nature of assay [1]: Cytotoxicity counterscreen for inhibitors of SARS-CoV-2 cell entry (AID 1645845; calls by dose curve; note: nearly all actives have a fitted effect of over 50% in size; note: potency is the fitted concentration of half-maximal effect). Summed up:
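Expi293F/hACE2 cells seeded overnight; cpd pin-transferred in DMSO, 1 h preincubation, + media, 48 h 37 C 5% CO2; ATPLite 1step luminescence; normalized to cells and no cells.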

A further assay has as its system CRL-7250. The experiment in a line: qHTS assay to identify novel small-molecules to repurpose for Merkel cell carcinoma treatment (AID 1296009). Note: nearly all actives have a fitted effect of over 60% in size. To be noted: MCC and control cell lines, CellTiter-Glo viability, 72 h; series mostly up to 92 µM. Summed up: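 Cells exposed to NPC (8-point) and MIPE (11-point) compound dilutions for 72 hr at 37 degree celsius; viability read by CellTiter-Glo luminescence, normalized to no-cell and DMSO in-plate controls.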
(In general: qHTS replaces the single test concentration by a dilution series.)

Assay [2] in a line: Primary qHTS to identify inhibitors of SARS-CoV-2 cell entry (AID 1645846; calls by dose curve; note: nearly all actives have a fitted effect of over 45% in size). To be noted: activity change, negative = inhibition: at 57.1 µM (top of the series) unless noted. An outline of the steps: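 Using luciferase-reporting pseudoviruses carrying Wuhan-Hu-1 spike, the screen tracks entry into stably ACE2-expressing cells over 48 hr. Activity is expressed relative to spike particles versus particles lacking any fusion protein.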

In assay [3] the test system is Zika virus NS2B-NS3 protease (linked construct). The experiment in a line: Primary screen NINDS Rhodamine qHTS for Zika virus inhibitors (AID 1347160). Note: % is set by controls: 0 for no effect and ±100 for the full control effect; nearly all actives have a fitted effect of over 55% in size. Summed up: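 Purified NS2B-NS3 protease with the NS2B hydrophilic domain joined by a flexible linker (25 nM) in 10 mM Tris-HCl pH 8.0, 0.01% Tween 20, preincubated 15 min at RT with compound; Rhodamine110 peptide substrate 1.5 µM; fluorescence change over 15 min; 4-parameter Hill fit.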

In assay [4] the target is Calcium and integrin-binding protein 1 (Homo sapiens) (UniProt Q99828). The experiment in a line: Primary qHTS for Identification of Calcium Integrin Binding Protein 1 (CIB1) Competitor (AID 1508620).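 Note: GST tagged CIB1 binding a fluorescein labelled alphaIIb integrin peptide tracer; top concentration of the series differs between compounds; % is set by controls: 0 for no effect and ±100 for the full control effect.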 Summed up:
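Fluorescence polarization competition: CIB1-GST (1 uM final) preincubated with compound 15 min at room temperature, then FITC-labeled alphaIIb peptide (100 nM final) added for another 15 min. Polarization read at Ex 480/Em 540.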

For assay [5], the target named is Cytochrome P450 2D6 (Homo sapiens) (UniProt P10635). The experiment in a line: Cytochrome P450 family 2 subfamily D member 6 (CYP2D6) small molecule antagonists: luciferase biochemical (cell-free) qHTS assay (AID 1645840; active = well fitted curve in the direction sought with a large enough effect in the repeat runs; an effect the other way counts as inactive or inconclusive; note: potency is the fitted concentration of half-maximal effect; nearly all actives have a fitted effect of over 55% in size). Summed up:
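P450-Glo luminescent screen: recombinant CYP2D6 enzyme–proluciferin substrate mix preincubated with compound 10 min at room temperature, then NADPH regeneration added for 1 h at room temperature. Detection reagent added for 20 min; luciferin light read as relative luminescence units.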

In assay [6] the target is Cytochrome P450 2C9 (Homo sapiens) (UniProt P11712). The experiment in a line: Cytochrome P450 family 2 subfamily C member 9 (CYP2C9) small molecule antagonists: luciferase biochemical (cell-free) qHTS assay (AID 1645842; active = well fitted curve in the direction sought with a large enough effect in the repeat runs; an effect the other way counts as inactive or inconclusive; note: potency is the fitted concentration of half-maximal effect; nearly all actives have a fitted effect of over 55% in size). Summed up: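 Luminescence, after 20 min with luciferin detection reagent, reflected CYP2C9 turnover during a 1 h NADPH-driven reaction at 37C. Enzyme-substrate mix contained 0.4% bovine serum albumin and was preincubated with compound 10 min at room temperature.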
Cytochrome P450 2C9 (Homo sapiens), sequence (P11712 whole entry, looked up): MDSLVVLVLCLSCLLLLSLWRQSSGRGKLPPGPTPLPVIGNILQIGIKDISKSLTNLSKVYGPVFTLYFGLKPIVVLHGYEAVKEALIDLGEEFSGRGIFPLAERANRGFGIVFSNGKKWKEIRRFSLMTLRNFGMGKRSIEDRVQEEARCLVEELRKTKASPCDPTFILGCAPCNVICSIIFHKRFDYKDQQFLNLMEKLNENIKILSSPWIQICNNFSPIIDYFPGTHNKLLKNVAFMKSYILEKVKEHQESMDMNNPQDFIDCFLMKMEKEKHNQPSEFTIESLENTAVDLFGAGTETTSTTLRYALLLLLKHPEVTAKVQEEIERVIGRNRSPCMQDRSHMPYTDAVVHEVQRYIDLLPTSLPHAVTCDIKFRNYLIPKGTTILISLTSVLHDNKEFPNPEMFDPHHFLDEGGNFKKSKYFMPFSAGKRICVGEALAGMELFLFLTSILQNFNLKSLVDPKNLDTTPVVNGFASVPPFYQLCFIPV

A short description of assay [7]: Primary qHTS for inhibitors of nuclear receptor binding SET domain protein 2 (NSD2) in an isogenic RCH-ACV NSD2 p.E1099K mutant (9B) (AID 1645876). Note: potency is the fitted concentration of half-maximal effect; nearly all actives have a fitted effect of over 70% in size.
A short description of assay [8]: Primary qHTS for inhibitors of nuclear receptor binding SET domain protein 2 (NSD2) in an RCH-ACV wild type WT cells (2C) (AID 1645877). Note: potency is the fitted concentration of half-maximal effect; nearly all actives have a fitted effect of over 70% in size.
Assay [9] addresses Glutathione peroxidase 1 (Homo sapiens) (UniProt P07203). The experiment in a line: Primary qHTS Assay for Inhibitors of Recombinant Selenoprotein Glutathione Peroxidase 1 (GPX1) (AID 1845191). Note: nearly all actives have a fitted effect of over 65% in size. Summed up:
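Recombinant GPX1 (10 nM final) was preincubated with compound for 30 min at room temperature, then reacted with 1 mM GSH, 0.5 mM CHP, 0.5 mM NADPH and 100 nM glutathione reductase; NADPH fluorescence (340/450 nm) was read at 0 and 15 min.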

The target of assay [10] is Luciferin 4-monooxygenase (Photinus pyralis) (UniProt P08659). The assay is described as follows: Primary firefly luciferase (FLuc) qHTS assay for identification of artifact compounds. (AID 1845220). Note: nearly all actives have a fitted effect of over 60% in size. To be noted: outcome: dose series up to 54.1 µM unless noted. An outline of the steps: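 Reaction readout was CCD-imaged luminescence, taken 5 min after adding 10 nM purified firefly enzyme to compound-treated wells holding 10 uM luciferin and ATP in pH 7.6 buffer.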

A short description of assay [11]: Primary fluorescence-based thiol-reactive (MSTI) qHTS assay for identification of artifact compounds. (AID 1845221).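 Note: thiol-reactive compounds lower the probe fluorescence signal; nearly all actives have a fitted effect of over 65% in size.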 An outline of the steps: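 First, 4 uM MSTI in 2% DMSO/PBS pH 7.4 was dispensed; next, compounds were added; then plates sat 1 h at room temperature without light. Finally, emission at 598 nm was recorded.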
The subject of assay [12] is Nanoluciferase (engineered Oplophorus gracilirostris luciferase). The assay is described as follows: Primary Nanoluciferase (NLuc) qHTS assay for identification of artifact compounds. (AID 1845222).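 Note: NLuc secreted into diluted conditioned medium of S16 cells; 0% = DMSO and -100% = no enzyme.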 An outline of the steps:
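Concentration-response data were obtained by luminescence after 5 min with Nano-Glo substrate at 1:100. The enzyme was diluted S16 NLuc-expressing cell medium, preincubated with compound for 15 min at RT. Curves were fitted with a 4-parameter Hill model.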

Assay [13] is described as follows: Primary redox qHTS assay for identification of artifact compounds. (AID 1845223).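 Note: 0% = DMSO and 100% = reference compound.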 Summed up:
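Amplex Red (25 uM) and HRP (250 mU/mL) in HBSS, with compounds for 15 min, then 250 uM DTT for 30 min, room temperature, dark. Fluorescence 525/598 nm read; normalized to DMSO and 10 uM DA3003; Hill fit.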

For a further assay, the system named is C33A. The experiment in a line: Primary qHTS to identify gynecologic anti-cancer compounds using libraries of approved drugs and bioactive compounds (AID 1345084). Note: % is set by controls: 0 for no effect and ±100 for the full control effect; nearly all actives have a fitted effect of over 55% in size. To be noted: Gynecologic cancer cell panel viability, ATPlite luminescence, 48 h; series mostly up to 57.5 µM. Summed up: (§1)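 48 h compound exposure at 37 C, 5% CO2; five-point qHTS. ATPlite luminescence readout of cell ATP.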

In a further assay the test system is CAOV3. Described as above. The note with it: Gynecologic cancer cell panel viability, ATPlite luminescence, 48 h; series mostly up to 57.5 µM. Summed up:
as §1
For orientation: ATP-based viability assays read luminescence as a measure of living cells.

The test system of a further assay is CASKI. Described as above. The note with it: Gynecologic cancer cell panel viability, ATPlite luminescence, 48 h; series mostly up to 57.5 µM. An outline of the steps: as §1
In the next assay the test system is Es-2. Described as above. The note with it: Gynecologic cancer cell panel viability, ATPlite luminescence, 48 h; series mostly up to 57.5 µM. Summed up:
as §1

Another assay has as its system HeLa. Described as above. To be noted: Gynecologic cancer cell panel viability, ATPlite luminescence, 48 h; series mostly up to 57.5 µM. Summed up: as §1
The subject of another assay is Hek293T. The description is as above. To be noted: Gynecologic cancer cell panel viability, ATPlite luminescence, 48 h, control line for the selectivity index; series mostly up to 57.5 µM. An outline of the steps: as §1
The subject of a further assay is JEG-3. The assay is described as above. To be noted: Gynecologic cancer cell panel viability, ATPlite luminescence, 48 h; series mostly up to 57.5 µM. Summed up: as §1
The next assay relates to OV90. The assay is described as above. The note with it: Gynecologic cancer cell panel viability, ATPlite luminescence, 48 h; series mostly up to 57.5 µM. Summed up: as §1
In another assay the test system is PA-1. The assay is described as above. To be noted: Gynecologic cancer cell panel viability, ATPlite luminescence, 48 h; series mostly up to 57.5 µM. Summed up: as §1
A further assay has as its system Tov-21-G. The assay is described as above. To be noted: Gynecologic cancer cell panel viability, ATPlite luminescence, 48 h; series mostly up to 57.5 µM. Summed up: as §1
A further assay has as its system Tov112D. The description is as above. The note with it: Gynecologic cancer cell panel viability, ATPlite luminescence, 48 h; series mostly up to 57.5 µM. Summed up: as §1

Cytochrome P450 2D6 (Homo sapiens), sequence (P10635 whole entry, looked up): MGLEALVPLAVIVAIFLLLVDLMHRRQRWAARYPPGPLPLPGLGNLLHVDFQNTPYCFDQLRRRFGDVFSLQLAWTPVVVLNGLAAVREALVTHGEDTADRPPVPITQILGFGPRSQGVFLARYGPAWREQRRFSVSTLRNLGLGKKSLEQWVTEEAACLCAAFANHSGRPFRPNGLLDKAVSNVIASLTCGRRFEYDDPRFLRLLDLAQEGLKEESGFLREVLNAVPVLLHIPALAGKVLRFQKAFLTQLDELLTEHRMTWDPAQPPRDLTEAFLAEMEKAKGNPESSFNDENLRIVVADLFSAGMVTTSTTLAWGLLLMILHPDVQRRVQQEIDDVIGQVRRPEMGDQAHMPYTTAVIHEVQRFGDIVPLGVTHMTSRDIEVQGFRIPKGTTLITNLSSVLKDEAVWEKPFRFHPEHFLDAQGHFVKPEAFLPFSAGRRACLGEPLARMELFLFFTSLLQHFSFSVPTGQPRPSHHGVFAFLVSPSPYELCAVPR
Glutathione peroxidase 1 (Homo sapiens), sequence (P07203 whole entry, looked up): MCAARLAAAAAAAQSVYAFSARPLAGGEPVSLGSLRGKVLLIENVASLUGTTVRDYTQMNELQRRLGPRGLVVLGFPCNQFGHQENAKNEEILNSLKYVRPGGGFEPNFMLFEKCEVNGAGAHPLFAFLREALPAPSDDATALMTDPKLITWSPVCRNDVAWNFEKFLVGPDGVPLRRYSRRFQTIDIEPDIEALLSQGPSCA
Calcium and integrin-binding protein 1 (Homo sapiens), sequence (Q99828 whole entry, looked up): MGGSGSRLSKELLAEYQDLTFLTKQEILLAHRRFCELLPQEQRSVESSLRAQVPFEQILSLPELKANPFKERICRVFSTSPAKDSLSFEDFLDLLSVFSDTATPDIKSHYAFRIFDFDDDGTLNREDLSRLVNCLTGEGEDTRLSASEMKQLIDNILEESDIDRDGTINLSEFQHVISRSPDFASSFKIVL

With `O=C([C@@H](Cc1cccc(C(F)(F)F)c1)NS(=O)(=O)c1cc(F)c2c(c1)CCNC2)N1CCCC1`, the Potency entry (in [1]; in the assay with CRL-7250) was “inactive” in each case.

On to `Cc1cccc(Oc2cnc(=O)[nH]c2)c1`, for which the Potency result (in [1]; in the assay with CRL-7250) was “inactive” in each case. Further, the activity change, negative = inhibition in [2] was -20%.

In the case of `CC(C)N(C[C@H]1O[C@@H](n2cnc3c(N)ncnc32)[C@H](O)[C@@H]1O)C1CC(CCc2nc3ccc(C(C)(C)C)cc3[nH]2)C1` (some centres not stated), the Potency result (in assay [1]; in assay [2]; in the assay on CRL-7250) was “inactive” in each case.

Consider `CCCOc1ccn2c(C(C)=O)cc(-c3ccccc3S(C)(=O)=O)c2c1`, for which the Potency entry (in assay [1]; in [2]; with CRL-7250) was “inactive” throughout.

For `N#Cc1cccc(-c2c[nH]c3ncnc(N4CCOCC4)c23)c1`, the Potency entry (in [1]; in assay [2]; in the assay on CRL-7250) was “inactive” throughout.

For `CCNC(=O)CCC/C=C\C[C@@H]1[C@@H](/C=C/C(O)CCc2ccccc2)[C@@H](O)C[C@@H]1O` (some centres not stated), the Potency result (in assay [1]; in the assay with CRL-7250) was “inactive” in each case. Further, in assay [2], the activity change, negative = inhibition is -23.1%.

Turning to `Cc1cccc(-c2[nH]c(CNc3ccccc3F)nc2-c2ccc3ncnn3c2)n1`, the activity change, negative = inhibition in assay [2] was -32.1%. Moreover, in the assay with CRL-7250, the Potency result is “inactive”.

Take `CNc1nc(C)nc(N[C@H]2CCC[C@@H](C(=O)NCc3ccc(C#N)cc3C(F)(F)F)C2)n1`: the Potency result (in assay [1]; in assay [2]; in the assay with CRL-7250) was “inactive” in each case.

`Cc1c(-c2ccnn2C)cc(C(=O)NCc2ccc(S(C)(=O)=O)cn2)c(=O)n1-c1cccc(C(F)(F)F)c1`: the Potency entry (in assay [1]; in assay [2]; in the assay on CRL-7250) was “inactive” throughout.

For the molecule `N#Cc1ccc(COC[C@H]2O[C@@H](n3c(NCc4ccc(Cl)c(Cl)c4)nc4c(N)ncnc43)[C@H](O)[C@@H]2O)cc1`, the Potency entry (in assay [1]; in the assay on CRL-7250) was “inactive” in each case.

With `O=C(NCCN1CCC2(CC1)C(=O)NCN2c1cccc(F)c1)c1ccc2ccccc2c1`, the Potency result in assay [3], in [4], in assay [9], in [11], in [12] and in assay [13] was “inactive” each time. In addition, the Potency result with C33A, in the assay on CAOV3, with CASKI, in the assay with Es-2, with HeLa and in the assay with Hek293T was “inactive” throughout. Further, the Potency result with JEG-3, in the assay with OV90, in the assay on PA-1, with Tov-21-G and in the assay with Tov112D was “inactive” in each case. Further, the Potency in assay [5] is 2.68 µM (active); in assay [6], 12 µM (active); in [7], 9.16 µM (active); in assay [8] it was 9.16 µM (active). The call in assay [10] was inactive.

With `CCNCc1nc2c(N)nc3ccccc3c2n1CC(C)(C)O`, the Potency entry (in assay [1]; in the assay on CRL-7250) was “inactive” throughout. Besides, in assay [2], the activity change, negative = inhibition is -33.4%.

For the molecule `Cn1nccc1Nc1nccc(-c2ccn([C@H](CO)c3ccc(Cl)c(F)c3)c(=O)c2)n1`, the Potency in [1] is 11.2 µM (active). The Potency result in the assay on CRL-7250 was “inactive”.

On to `COc1ccc(-c2cnc3c(-c4cccc5ncccc45)cnn3c2)cc1`, for which the Potency result (in assay [1]; in assay [2]; with CRL-7250) was “inactive” throughout.
